This note sets out measurements from PubChem BioAssay AID1745850 (National Center for Advancing Translational Sciences (NCATS), 2022).

Out of some 2,100 compounds screened, about 260 (12%) were called active. Roughly 58% stayed inconclusive and do not appear here. Calls come from the whole dose curve; as a rule, active = well fitted cell-killing curve with a large enough effect; inconclusive = small, poorly fitted or top-dose-only effect, or effect the other way; inactive = flat fitted curve, though single readings scatter. This is one part of the list. Where a call stands in place of a potency, no number is given.
Potency is the fitted concentration of half-maximal effect.

A short description of the assay: Viability Counterscreen for Confirmatory qHTS for Inhibitors of ATXN expression. Note: nearly all actives have a fitted effect of over 50% in size. The following applies: HEK-293 ATXN2-luc cells viability, CellTiter-Fluor, 24 h. In short, it runs like this:
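Luminescence read-out (SteadyGlo, 5 min) followed a 30 min Gly-Phe-AFC (25 uM final) viability fluorescence read. ATXN2-luciferase reporter cells were exposed 24 h to a dilution series. Medium-only wells served as the 100% inhibition reference.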
In general terms: A counterscreen serves to expose hits that act by an unwanted route or on another target.
For the compound `O=C(NCC(=O)N1CC(O)CC1C(=O)N1CCCC1C(=O)OCc1ccccc1)OCc1ccccc1` (stereo unspecified), the Potency entry is “inactive”. As for `O=c1ccc2ccccc2c2ccccc12`, the figure is 17.8 µM (active). As for `Cc1ccc(Cn2ncc3c(NN)ncnc32)cc1`, the entry is “inactive”; as for `COc1cccc(CN2CCC2(C)C(=O)Nc2cccc3cccnc23)c1OC` (stereo unspecified), “inactive”. For the compound `CC(C)C(CCNCc1ccccn1)c1ccc(Cl)cc1` (stereo unspecified), the Potency result was “inactive”. As to `Cc1c(CC(=O)NCCCC(=O)O)c(=O)oc2cc3c(cc12)CCC(C)(C)O3`, the Potency entry was “inactive”. As for `CCC(=O)NC(c1ccc(Cl)cc1Cl)c1ccc2cccnc2c1O` (stereo unspecified), the figure is 7.94 µM (active); as for `CC(C)c1cccc(C(C)C)c1Nc1cn[nH]c1`, “inactive”; as for `CCCC1CCC(c2ccc(C(=O)NN)cc2)CC1` (stereo unspecified), “inactive”. In the case of `CC(C)CC(NC(=O)c1ccc(Cl)cc1)C(=O)OCC(=O)c1ccc2c(c1)NC(=O)CO2` (stereo unspecified) it was 28.2 µM (active); in that of `Cc1ccc(NC(=O)c2ccc(-c3nn(C)c(=O)c4ccccc34)cc2)cc1`, “inactive”; in that of `Cc1cccc(/C=C/C(=O)c2ccc([N+](=O)[O-])o2)c1`, 3.55 µM (active). As for `CCOC(=O)Cn1cc(C(=O)c2ccco2)c2ccccc21`, the entry is “inactive”. In the case of `CCc1ccc(OCC(=O)N/N=C(\C)c2ccc(O)cc2O)cc1`, the Potency entry is “inactive”. As for `COc1cc(-c2nnc(SCC(=O)N(Cc3ccccc3)C(C)(C)C)o2)cc(OC)c1OC`, the entry is “inactive”.

Regarding `COc1cc(N)ccc1Nc1c2ccccc2nc2ccccc12`, the Potency is 31.6 µM (active).

Consider `Cc1cccc(N2CCN(S(=O)(=O)c3ccc4c(c3)C(C)(C)C(=O)N4C)CC2)c1C`, for which the Potency result is “inactive”.

Take `O=C(Nc1cccc(Br)c1)Oc1cccc2cccnc12`: the Potency result is “inactive”. As for `N#C/C(=C\c1ccc([N+](=O)[O-])o1)c1nc2ccccc2[nH]1`, the figure is 7.94 µM (active); as for `Cc1c(C(=O)N2c3ccccc3Sc3ccccc32)cccc1[N+](=O)[O-]`, “inactive”. In the case of `C=CCOC(=O)C1=C[C@@H](c2ccc3c(c2)OCO3)C[C@@H](OCCCCO)O1`, the Potency entry was “inactive”. As for `Cc1ccc(OCC(O)Cn2c(=N)n(CCN3CCCCC3)c3ccccc32)cc1` (stereo unspecified), the figure is 22.4 µM (active); as for `Cc1onc(-c2ccccc2)c1C(=O)N/N=C/c1c[nH]c2ccccc12`, “inactive”. Consider `Cc1noc(C)c1CSCC(=O)Nc1nc(-c2ccc(F)c(F)c2)cs1`, for which the Potency is 28.2 µM (active). For the compound `COc1ccccc1CNc1nc(NC(C)C)nc2cc(-c3ccccc3)sc12`, the Potency is 28.2 µM (active). In the case of `CCOc1cc(/C=C2\SC(=N)N(c3nccs3)C2=O)ccc1OCCN1CCOCC1` it was 25.1 µM (active); in that of `CCN(CC)S(=O)(=O)c1ccc(C)c(NC(=S)N2CCN(c3ccccn3)CC2)c1`, “inactive”. In the case of `CC1(C)Cc2ccccc2C2=NNC(=O)C2=N1` it was 28.2 µM (active); in that of `Cn1nccc1C(=O)N1CCCC(C(=O)c2cccc3ccccc23)C1` (stereo unspecified), “inactive”; in that of `Cn1cc(/C=C/c2cc[n+](C)cc2)c2cc(F)ccc21`, “inactive”. For the compound `Cc1cccc(/C=N/NC(=O)c2c(-c3ccccc3)noc2C)c1O`, the Potency result is “inactive”.

With `Cc1ccc(N=Nc2ccc(O)c3ncccc23)cc1`, the Potency is 10 µM (active). In the case of `Cc1ccc(NC(=O)CNc2cccc(Br)c2)cc1S(=O)(=O)N1CCOCC1` it was “inactive”; in that of `COc1cccc2c1C(=N)c1c(O)c3c(c(O)c1C2=O)CC(O)(C(C)=O)CC3OC1CC(N)C(O)C(C)O1` (stereo unspecified), 4.47 µM (active); in that of `Cc1cccn2c(=O)c3cc(C(=O)NCCc4ccccc4)c(=N)n(CCCn4ccnc4)c3nc12`, “inactive”. Turning to `Cc1nnc(SC(C)C(=O)Nc2ccc(Cl)cn2)n1Cc1ccccc1` (stereo unspecified), the Potency entry is “inactive”. For the compound `O=C(NC(c1ccccc1)c1c(O)ccc2ccccc12)c1ccccc1Cl` (stereo unspecified), the Potency entry is “inactive”. In the case of `CCCC(=O)NC(c1ccc(C(C)C)cc1)c1ccc2cccnc2c1O` (stereo unspecified) it was “inactive”. In the case of `CCn1c(C)cc(C(=O)COC(=O)c2ccccc2[N+](=O)[O-])c1C` it was “inactive”; in that of `CCOc1ccc(/C=N/NC(=O)C(O)c2ccccc2)c(O)c1` (stereo unspecified), “inactive”. As for `CCOC(=O)c1c(C)sc2c1N(C(=O)CN(CC)CC)c1cc(Cl)ccc1S2`, the figure is 22.4 µM (active).

On to `Cc1ccc(NC(=O)COc2ccc(/C=C3/SC(=Nc4ccccc4)N(Cc4cccnc4)C3=O)cc2)cc1`, for which the Potency is 20 µM (active). As for `COCC(C)n1c(C)cc(C(=O)COC(=O)c2cccn2C)c1C` (stereo unspecified), the entry is “inactive”; as for `CC(C)(C)c1ccc(Oc2ccc(N)cn2)cc1`, “inactive”.

Turning to `CCN(CC)c1nc(-c2ccccn2)nc(-c2ccccc2)c1C#N`, the Potency was 8.91 µM (active). Regarding `O=C(Nc1ccc(F)cc1)c1sccc1SCc1cccc(C(F)(F)F)c1`, the Potency result was “inactive”. In the case of `CN(C)c1ccc2c(c1)OC(N)=C(C#N)C2c1cccc(F)c1` (stereo unspecified) it was “inactive”; in that of `COc1ccc2c(c1)CCCN2S(=O)(=O)c1ccc(Cl)cc1`, “inactive”. As for `Cc1ccc(OCC(=O)c2cc(C)n(Cc3cccs3)c2C)c([N+](=O)[O-])n1`, the entry is “inactive”; as for `COc1ccc(CCCNC(=O)C2Cc3c(-c4cccc(NC(C)=O)c4)ccnc3O2)cc1` (stereo unspecified), “inactive”. As for `CCOC(=O)Nc1ccc(N2CCOCC2)c(S(=O)(=O)Nc2ccc(Cl)cc2)c1`, the entry is “inactive”; as for `COc1c(C)cccc1C(=O)Nc1ccc(N2CCN(C(=O)c3ccccc3C)CC2)cc1`, 25.1 µM (active). `O=C(Cc1ccccc1)N/N=C/c1cc(Br)cc(Br)c1O`: the Potency entry was “inactive”.

Take `COC(=O)c1ccc(C(=O)Nc2cc(Cl)ccc2Cl)cc1NC(=O)c1ccc(N(C)C)cc1`: the Potency entry was “inactive”. In the case of `COc1ccc2nc(NC(=O)C3CCN(S(=O)(=O)c4cccs4)CC3)sc2c1` it was “inactive”. With `COC(=O)C1=C(C)N(Cc2ccccc2)C(=NCCc2cccnc2)N[C@H]1c1ccc(Br)cc1`, the Potency is 22.4 µM (active). In the case of `N#CCc1nc2ccccc2c(=O)[nH]1` it was “inactive”.

Take `O=C(NC(Nc1ncc(S(=O)(=O)c2ccc([N+](=O)[O-])cc2)s1)(C(F)(F)F)C(F)(F)F)c1ccc(Cl)cc1`: the Potency was 10 µM (active).

As to `C=CCc1cccc(/C=N/NC(=O)CNc2ccccc2)c1O`, the Potency result was “inactive”.

On to `COc1cccc(/C=N/Nc2ncnc3c2ncn3Cc2ccccc2)c1O`, for which the Potency entry is “inactive”.

Consider `CCc1ccc(-n2cc(-c3ccc(F)cc3)[n+]3c2SCCC3)cc1`, for which the Potency entry is “inactive”. As for `COc1ccc(NS(=O)(=O)c2ccc(C(=O)Nc3c(C)n(C)n(-c4ccccc4)c3=O)cc2)cc1`, the entry is “inactive”. In the case of `CCSc1nc2ccccc2n1C(=O)/C=C\c1ccc(OC)c(OC)c1` it was 7.94 µM (active); in that of `COc1cc2nc(CN(C)Cc3ccc(SC)cc3)[nH]c(=O)c2cc1OC`, “inactive”; in that of `O=C(Nc1cccc2cccnc12)c1csc(COCCO)n1`, “inactive”.

Take `C/C(=N\NC(=O)C12CCC(C)(C(=O)O1)C2(C)C)c1ccccc1O` (stereo unspecified): the Potency entry was “inactive”. Take `CC(=O)NC(c1ccc(C)cc1)c1cc(Cl)c2cccnc2c1O` (stereo unspecified): the Potency was 11.2 µM (active). In the case of `CCc1ccc(N(CC)C(=O)c2ccc3c(Cl)c4c(nc3c2)CCC4)cc1` it was “inactive”; in that of `CCOc1ccc(S(=O)(=O)NCCC(=O)N2CC=C(c3ccccc3)CC2)cc1`, “inactive”; in that of `NC1=NC[C@H](Cc2ccccc2)N1CCCCC1CCCCC1`, “inactive”. As for `CCOC(=O)N(C)c1c(CC)nc2c(OCc3ccccc3OC)cccn12`, the entry is “inactive”; as for `O=C(/C=C/c1ccccc1)c1cc(Br)ccc(=O)c1O`, 22.4 µM (active). As for `COc1ccccc1NC(=S)NC(=O)c1ccc(Cn2cc(Br)cn2)cc1`, the entry is “inactive”; as for `Cc1ccccc1SCC(=O)N1CCN(c2ccc(C(F)(F)F)cn2)CC1`, “inactive”; as for `CC(=O)c1cccc(NC(=O)c2cccc3c(-c4cccc(C(N)=O)c4)coc23)c1`, 20 µM (active).

In the case of `CCOc1ccc(NC(=O)Nc2nnc(CC(=O)NCc3ccccc3)s2)cc1`, the Potency result is “inactive”. In the case of `Cc1ccnc(NC(=O)CCCc2c[nH]c3ccccc23)c1` it was “inactive”.

`O=C(CCN1C(=O)C2CC=CCC2C1=O)Nc1nc(-c2ccc(F)c(F)c2)cs1` (stereo unspecified): the Potency entry was “inactive”.

In the case of `CCOC(=O)c1ccc(N=c2sc(C(=O)OC)cc(=O)n2-c2ccc(C(=O)OCC)cc2)cc1`, the Potency result was “inactive”.

In the case of `CCNc1ccc(Br)cc(C(=O)/C=C/c2ccccc2Cl)c1=O`, the Potency entry was “inactive”. Consider `Cc1ccc(/C=C2\SC(=S)N(CCCC(=O)Nc3ccc(O)cc3)C2=O)cc1`, for which the Potency entry is “inactive”. As for `N#Cc1ccccc1NC(=O)C1SC(=Nc2ccccc2)C(C(=O)Nc2ccc(Cl)cc2)=C1N` (stereo unspecified), the entry is “inactive”; as for `OC(c1cc(-c2cccc(Cl)c2)nc2ccccc12)C1CCCCN1` (stereo unspecified), 28.2 µM (active).

In the case of `Cc1ccc(C(=O)N/N=C/c2nc3ccccc3n2C)cc1`, the Potency entry was “inactive”. In the case of `CCCCn1c(SCC(=O)Nc2cc(NC(=O)c3ccco3)ccc2C)nc2ccccc2c1=O` it was “inactive”; in that of `COc1cccc(OCC(=O)Nc2cc(Cl)ccc2Oc2ccccc2)c1`, “inactive”; in that of `C/C(=N\NC(=O)CSCc1ccc([N+](=O)[O-])cc1)c1ccccc1O`, “inactive”. As for `O=C1C=C(NCCc2cc(Br)c(O)c(Br)c2)C(=O)c2ncccc21`, the figure is 10 µM (active).

Take `CCN(CC)c1ccc(C(=O)N/N=C/c2ccccc2OC(F)F)cc1`: the Potency result was “inactive”.

As for `CN(C)CCNc1ncnc2c1sc1nc(N3CCCC3)c3c(c12)CC(C)(C)OC3`, the Potency is 25.1 µM (active). As for `N#Cc1c(Oc2ccc3ccccc3c2)sc(C(=O)c2ccccc2)c1N`, the entry is “inactive”.

As to `COc1cc(C#Cc2c(-c3cncn3C)n(C)c3ccc(-c4ccc(CN5CCOCC5)cc4)cc23)cc(OC)c1`, the Potency result was “inactive”. As for `CCc1cc[n+](C2=C([O-])c3ccccc3C(=O)/C2=N\S(=O)(=O)c2cccs2)cc1`, the figure is 17.8 µM (active); as for `c1nc(CCO[C@H]2CCCCO2)cc2cc3c(cc12)OCO3`, “inactive”; as for `CS(=O)(=O)N(CC(O)CON=C1c2ccccc2-c2ccccc21)c1ccc(F)cc1` (stereo unspecified), “inactive”. As for `CCCc1nc2c(c(=O)c3ccccc3n2C)c(=O)n1C1CCCCCC1`, the figure is 28.2 µM (active).
